Results: PubChem BioAssay (NCI)
Compounds without any hit were thinned out: in the full panel of roughly 83,000, 20% have a hit.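 Single-dose data. Exposure time 48 hours. Values below 10 considered active.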 The source made the active and inactive calls.

Assays:
Test in all cases: NCI-60 one-dose screen, 48 h (100 = growth as untreated, 0 = no growth, -100 = all killed)
Conditions in all cases: 10 µM unless noted
SR leukemia = system: SR leukemia
RPMI-8226 leukemia = system: RPMI-8226 leukemia
OVCAR-8 ovarian = system: OVCAR-8 ovarian
OVCAR-5 ovarian = system: OVCAR-5 ovarian
OVCAR-4 ovarian = system: OVCAR-4 ovarian
SK-OV-3 ovarian = system: SK-OV-3 ovarian
IGROV1 ovarian = system: IGROV1 ovarian
OVCAR-3 ovarian = system: OVCAR-3 ovarian
HS 578T breast = system: HS 578T breast
NCI/ADR-RES ovarian = system: NCI/ADR-RES ovarian

Measured: growth

COc1ccc2nc3cc(Cl)ccc3c(NCCCNC(C)=O)c2c1
inactive: SR leukemia 21% | RPMI-8226 leukemia 37.2% | OVCAR-8 ovarian 26.8% | OVCAR-5 ovarian 39.1% | OVCAR-4 ovarian 49.2% | SK-OV-3 ovarian 49.7% | IGROV1 ovarian 36.2% | OVCAR-3 ovarian 45.8% | HS 578T breast 60.4% | NCI/ADR-RES ovarian 41.4%

CCCCCCCCCCCCCCCCNC(=S)N/N=C/c1ccc(O)cc1O
inactive: SR leukemia 41.2% | RPMI-8226 leukemia 59.7% | OVCAR-8 ovarian 56.2% | OVCAR-5 ovarian 95.3% | OVCAR-4 ovarian 66.9% | SK-OV-3 ovarian 87.7% | IGROV1 ovarian 55.2% | OVCAR-3 ovarian 73.1% | HS 578T breast 97.6% | NCI/ADR-RES ovarian 69.9%

CCCC(=O)Nc1ccccc1C(=O)O
inactive: SR leukemia 93.1% | RPMI-8226 leukemia 109% | OVCAR-8 ovarian 91.1% | OVCAR-5 ovarian 99.5% | OVCAR-4 ovarian 101% | SK-OV-3 ovarian 104% | IGROV1 ovarian 110% | OVCAR-3 ovarian 94.7% | HS 578T breast 102% | NCI/ADR-RES ovarian 96.3%

CCCCCCCCCCCCc1ccc([N+](CC)(CC)CC)cc1
active: RPMI-8226 leukemia 6.37%
inactive: SR leukemia 32.4% | OVCAR-8 ovarian 31.7% | OVCAR-5 ovarian 92.3% | OVCAR-4 ovarian 21.6% | SK-OV-3 ovarian 73.2% | IGROV1 ovarian 48.1% | OVCAR-3 ovarian 23.2% | HS 578T breast 65.4% | NCI/ADR-RES ovarian 103%

Cc1ccc2c(O)c(O)cc(NC(C)CCCN)c2n1 (stereo not given)
active: OVCAR-4 ovarian 6.99%
inactive: SR leukemia 89.5% | RPMI-8226 leukemia 75% | OVCAR-8 ovarian 30.7% | OVCAR-5 ovarian 87.4% | SK-OV-3 ovarian 102% | IGROV1 ovarian 86.3% | OVCAR-3 ovarian 10.8% | HS 578T breast 80.8% | NCI/ADR-RES ovarian 91.3%

CCOC(=O)NC1=NCC(C)(C)S1
inactive: SR leukemia 104% | RPMI-8226 leukemia 108% | OVCAR-8 ovarian 104% | OVCAR-5 ovarian 98.9% | OVCAR-4 ovarian 102% | SK-OV-3 ovarian 95.2% | IGROV1 ovarian 111% | OVCAR-3 ovarian 97.4% | HS 578T breast 98.7% | NCI/ADR-RES ovarian 103%

Cc1c(Cc2ccccc2)c(=O)oc2c(C)c(OCC(=O)n3nc(C#N)cc3N)ccc12
inactive: SR leukemia 90.3% | RPMI-8226 leukemia 100% | OVCAR-8 ovarian 102% | OVCAR-5 ovarian 104% | OVCAR-4 ovarian 93% | SK-OV-3 ovarian 93.8% | IGROV1 ovarian 103% | OVCAR-3 ovarian 104% | HS 578T breast 99.2% | NCI/ADR-RES ovarian 102%

Cc1ccc(C(C)C)c(OCc2ccc(C(=O)N/N=C/c3cccc(O)c3O)cc2)c1
active: SR leukemia 9.44% | NCI/ADR-RES ovarian 1.46%
inactive: RPMI-8226 leukemia 28.8% | OVCAR-8 ovarian 23.7% | OVCAR-5 ovarian 70.3% | OVCAR-4 ovarian 27.8% | SK-OV-3 ovarian 66.1% | IGROV1 ovarian 40.8% | OVCAR-3 ovarian 20.4% | HS 578T breast 76.8%

C[C@@H](c1ccc2c(c1)[nH]c1ccc(Cl)cc12)c1nc2ccccc2[nH]1
inactive: SR leukemia 74.3% | RPMI-8226 leukemia 81.3% | OVCAR-8 ovarian 93% | OVCAR-5 ovarian 112% | OVCAR-4 ovarian 94% | SK-OV-3 ovarian 105% | IGROV1 ovarian 80.6% | OVCAR-3 ovarian 86.7% | HS 578T breast 105% | NCI/ADR-RES ovarian 91%

O=C1NCCN1/N=C/c1c(Cl)nc2n1CCS2
inactive: SR leukemia 59.4% | RPMI-8226 leukemia 63.7% | OVCAR-8 ovarian 115% | OVCAR-5 ovarian 102% | OVCAR-4 ovarian 113% | SK-OV-3 ovarian 111% | IGROV1 ovarian 84% | OVCAR-3 ovarian 106% | HS 578T breast 139% | NCI/ADR-RES ovarian 114%

CC(C)(C)c1ccc(OCCOC(=O)CBr)cc1
active: IGROV1 ovarian 2.57%
inactive: SR leukemia 44.7% | RPMI-8226 leukemia 88.2% | OVCAR-8 ovarian 83.8% | OVCAR-5 ovarian 104% | OVCAR-4 ovarian 98.8% | SK-OV-3 ovarian 104% | OVCAR-3 ovarian 101% | HS 578T breast 108% | NCI/ADR-RES ovarian 108%

CCCCCSc1ccc2nc(NC(=O)OCC)sc2c1
active: OVCAR-3 ovarian -7.09%
inactive: SR leukemia 34.9% | RPMI-8226 leukemia 12.8% | OVCAR-8 ovarian 43.6% | OVCAR-5 ovarian 64.3% | OVCAR-4 ovarian 28.7% | SK-OV-3 ovarian 39.1% | IGROV1 ovarian 46.2% | HS 578T breast 14.1% | NCI/ADR-RES ovarian 11.9%

C=C[C@]1(C)C=C2C(=O)[C@@]3(O)OC[C@@]4(CCCC(C)(C)C43O)C2(O)C(O)C1 (stereo not given in full)
active: SR leukemia -14.4%
inactive: RPMI-8226 leukemia 15.2% | OVCAR-8 ovarian 58.3% | OVCAR-5 ovarian 120% | OVCAR-4 ovarian 24.4% | SK-OV-3 ovarian 104% | IGROV1 ovarian 107% | OVCAR-3 ovarian 16.3% | HS 578T breast 90.3% | NCI/ADR-RES ovarian 60.9%

[N-]=[N+]=Nc1ncc(-c2ccc(C(F)(F)F)cc2)c(NC2CCCCCC2)n1
inactive: OVCAR-8 ovarian 37.2% [100 µM] | OVCAR-5 ovarian 65% [100 µM] | OVCAR-4 ovarian 28.9% [100 µM] | SK-OV-3 ovarian 71.6% [100 µM] | IGROV1 ovarian 36.3% [100 µM] | HS 578T breast 52.3% [100 µM] | NCI/ADR-RES ovarian 43.7% [100 µM]
active: SR leukemia -21.8% [100 µM] | RPMI-8226 leukemia -21% [100 µM] | OVCAR-3 ovarian 7.63% [100 µM]

COc1ccc(Cn2cc3c(c2-c2ccc(OC)cc2)CCc2cnoc2-3)cc1
active: SR leukemia 1.81% | SK-OV-3 ovarian 3.54% | IGROV1 ovarian -2.82% | OVCAR-3 ovarian -18.2% | HS 578T breast -2.76% | NCI/ADR-RES ovarian -3.57%
inactive: RPMI-8226 leukemia 16.7% | OVCAR-8 ovarian 23.8% | OVCAR-5 ovarian 52.2% | OVCAR-4 ovarian 35.9%

COC(=O)c1cc(O)c2cc3c(cc2c1-c1cc(OC)c(OC)c(OC)c1)OCO3
active: RPMI-8226 leukemia 4.51% | OVCAR-3 ovarian 8.41% | HS 578T breast -2% | NCI/ADR-RES ovarian 3.4%
inactive: SR leukemia 24.3% | OVCAR-8 ovarian 45.8% | OVCAR-5 ovarian 45% | OVCAR-4 ovarian 71.3% | SK-OV-3 ovarian 22.2% | IGROV1 ovarian 44%

CCOc1ccc2nc3ccc(Cl)cc3nc2c1
inactive: RPMI-8226 leukemia 71.5% | OVCAR-8 ovarian 103% | OVCAR-5 ovarian 216% | OVCAR-4 ovarian 82.1% | SK-OV-3 ovarian 104% | OVCAR-3 ovarian 110% | HS 578T breast 106% | NCI/ADR-RES ovarian 96.4%
active: SR leukemia -19.9% | IGROV1 ovarian -8.97%

COc1ccc2oc(=O)cc(CN3C(=O)S/C(=C\c4ccc(Cl)cc4)C3=O)c2c1
inactive: SR leukemia 71.8% | RPMI-8226 leukemia 73.1% | OVCAR-8 ovarian 100% | OVCAR-5 ovarian 97.3% | OVCAR-4 ovarian 91.7% | SK-OV-3 ovarian 113% | IGROV1 ovarian 102% | OVCAR-3 ovarian 89.1% | HS 578T breast 108% | NCI/ADR-RES ovarian 94.6%

O=C(Nn1cnc2ccccc21)N1CCCC1
inactive: SR leukemia 76.5% | RPMI-8226 leukemia 150% | OVCAR-8 ovarian 106% | OVCAR-5 ovarian 95.7% | OVCAR-4 ovarian 118% | SK-OV-3 ovarian 104% | IGROV1 ovarian 39.4% | OVCAR-3 ovarian 104% | HS 578T breast 104% | NCI/ADR-RES ovarian 119%

CCCCCCCCCC[N+](C)(C)N
inactive: SR leukemia 72.7% | RPMI-8226 leukemia 78.1% | OVCAR-8 ovarian 88.1% | OVCAR-5 ovarian 101% | OVCAR-4 ovarian 99.1% | SK-OV-3 ovarian 99.4% | IGROV1 ovarian 83.8% | OVCAR-3 ovarian 100% | HS 578T breast 91.9% | NCI/ADR-RES ovarian 112%

c1ccc(C(=NNc2nc3ccccc3o2)c2ccccn2)nc1
inactive: SR leukemia 11% | OVCAR-8 ovarian 18.7% | OVCAR-5 ovarian 37.5% | OVCAR-4 ovarian 21.8% | SK-OV-3 ovarian 13.8% | IGROV1 ovarian 16.3% | OVCAR-3 ovarian 16.5% | HS 578T breast 44.2%
active: RPMI-8226 leukemia 6.05% | NCI/ADR-RES ovarian -3.58%

O=c1c2c(c3ccccc3n1-c1ccccc1)NC(=S)NC2c1ccccc1 (stereo not given)
inactive: SR leukemia 108% | RPMI-8226 leukemia 50.1% | OVCAR-8 ovarian 106% | OVCAR-5 ovarian 102% | OVCAR-4 ovarian 79.5% | SK-OV-3 ovarian 95.1% | IGROV1 ovarian 102% | OVCAR-3 ovarian 105% | HS 578T breast 105% | NCI/ADR-RES ovarian 109%

Oc1ccccc1/C=N/N=C/c1c(O)ccc2ccccc12
inactive: SR leukemia 55.4% | RPMI-8226 leukemia 96.6% | OVCAR-8 ovarian 80.6% | OVCAR-5 ovarian 102% | OVCAR-4 ovarian 85.4% | SK-OV-3 ovarian 90.8% | IGROV1 ovarian 47.9% | OVCAR-3 ovarian 80.5% | HS 578T breast 101% | NCI/ADR-RES ovarian 92.5%

CCC(C)(C)c1ccc(OCCCCCCN2CCNCC2)cc1
active: SR leukemia -2.78% | RPMI-8226 leukemia -16.4%
inactive: OVCAR-8 ovarian 75.2% | OVCAR-5 ovarian 91.6% | OVCAR-4 ovarian 70% | SK-OV-3 ovarian 101% | IGROV1 ovarian 87.3% | OVCAR-3 ovarian 69.4% | HS 578T breast 64.2% | NCI/ADR-RES ovarian 76.4%

CC(O)c1cc[cH-]c1.[Fe+2].c1cc[cH-]c1 (stereo not given)
inactive: SR leukemia 90.2% | RPMI-8226 leukemia 102% | OVCAR-8 ovarian 100% | OVCAR-5 ovarian 100% | OVCAR-4 ovarian 114% | SK-OV-3 ovarian 99.6% | IGROV1 ovarian 106% | OVCAR-3 ovarian 108% | HS 578T breast 104% | NCI/ADR-RES ovarian 102%

COc1cc(OC)c(NC(=O)n2ncc3cc(Nc4ncnc5ccccc45)ccc32)cc1Cl
inactive: SR leukemia 89.6% | RPMI-8226 leukemia 101% | OVCAR-8 ovarian 110% | OVCAR-5 ovarian 74.2% | OVCAR-4 ovarian 99.8% | SK-OV-3 ovarian 110% | IGROV1 ovarian 56.4% | OVCAR-3 ovarian 91.3% | HS 578T breast 112% | NCI/ADR-RES ovarian 97.3%

CCNc1nnc(COc2ccc(CNC(=O)CCCC/C=C/C(C)C)cc2OC)o1
inactive: SR leukemia 89% | RPMI-8226 leukemia 95.5% | OVCAR-8 ovarian 106% | OVCAR-5 ovarian 103% | OVCAR-4 ovarian 103% | SK-OV-3 ovarian 91.5% | IGROV1 ovarian 103% | OVCAR-3 ovarian 106% | HS 578T breast 98.6% | NCI/ADR-RES ovarian 102%
